Experiment [1] is described as follows: qHTS assay for identifying genotoxic compounds that show differential cytotoxicity against isogenic chicken DT40 cell lines with known DNA damage response pathways - wild type cell line (AID 743012). Note: nearly all actives have a fitted effect of over 60% in size. Note: potency is the fitted concentration of half-maximal effect. Put shortly: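 Cells (DT40 wild type, 300/well) are treated with DMSO-dissolved compounds after a ~0.5 h pre-incubation and kept 40 h at 37 C/5% CO2. Viability is then measured by CellTiter-Glo luminescence following 30 min at room temperature.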
A general note: Quantitative high-throughput screening tests each substance at several concentrations.

A short description of experiment [2]: qHTS assay for identifying genotoxic compounds that show differential cytotoxicity against isogenic chicken DT40 cell lines with known DNA damage response pathways - Rev3 mutant cell line (AID 743014). Note: nearly all actives have a fitted effect of over 55% in size. Note: potency is the fitted concentration of half-maximal effect.
A short description of experiment [3]: qHTS assay for identifying genotoxic compounds that show differential cytotoxicity against isogenic chicken DT40 cell lines with known DNA damage response pathways - Rad54/Ku70 mutant cell line (AID 743015). Note: nearly all actives have a fitted effect of over 60% in size. Note: potency is the fitted concentration of half-maximal effect.
Experiment [4] can be described thus: qHTS assay to identify small molecule antagonists of the androgen receptor (AR) signaling pathway - cell viability counter screen (AID 743033; note: nearly all actives have a fitted effect of over 45% in size; note: potency is the fitted concentration of half-maximal effect).
A short description of experiment [5]: qHTS assay to identify small molecule antagonists of the thyroid receptor (TR) signaling pathway - cell viability counter screen (AID 743064). Note: nearly all actives have a fitted effect of over 50% in size. Note: potency is the fitted concentration of half-maximal effect. Put shortly:
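Counter screen for cytotoxicity: compound plus T3 (1 nM final) on GH3.TRE-Luc cells, 23.5 h at 37 °C, then fluorescence viability readout with CellTiter-Fluor.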

A short description of experiment [6]: qHTS assay to identify small molecule antagonists of the thyroid receptor (TR) signaling pathway (AID 743065). Note: nearly all actives have a fitted effect of over 55% in size. Note: potency is the fitted concentration of half-maximal effect. The procedure, abridged:
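GH3.TRE-Luc rat pituitary cells carrying two TR response elements driving luciferase were plated for 4 h, given compound plus 1 nM T3 (final), and incubated 23.5 h at 37 C. ONE-Glo luminescence measured reporter inhibition; CellTiter-Fluor fluorescence tracked cytotoxicity.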

The subject of experiment [7] is thyroid hormone receptor (rat, GH3 cells). The experiment is described as follows: qHTS assay to identify small molecule agonists of the thyroid receptor (TR) signaling pathway (AID 743066; calls by dose curve).
The target in experiment [8] is Estrogen receptor (Homo sapiens) (UniProt P03372). The experiment in a line: qHTS assay to identify small molecule antagonists of the estrogen receptor alpha (ER-alpha) signaling pathway (AID 743069; active = well fitted curve in the direction sought with a large enough effect in the signal ratio in the repeat runs, not every such curve was filed as active; the % refers to the signal ratio). The procedure, abridged:
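Estradiol-stimulated ER-alpha-UAS-bla HEK293 cells, 18 hr compound exposure at 37C. LiveBLAzer B/G substrate, 2 hr RT, fluorescence read.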

A short description of experiment [9]: qHTS assay to identify small molecule antagonists of the estrogen receptor alpha (ER-alpha) signaling pathway - cell viability counter screen (AID 743074; calls by dose curve;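 note: HEK293 cells carrying ER-alpha-UAS-bla reporter stimulated with 17beta-estradiol; nearly all actives have a fitted effect of over 45% in size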; note: potency is the fitted concentration of half-maximal effect).
For experiment [10], the target named is Estrogen receptor (Homo sapiens) (UniProt P03372). The experiment is described as follows: qHTS assay to identify small molecule agonists of the estrogen receptor alpha (ER-alpha) signaling pathway (AID 743075; calls by dose curve;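 note: HEK293 GripTite cells with ER-alpha and UAS-driven beta-lactamase reporter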).
For experiment [11] the target is unchanged. The experiment in a line: qHTS assay to identify small molecule agonists of the estrogen receptor alpha (ER-alpha) signaling pathway using the BG1 cell line (AID 743079). Note: nearly all actives have a fitted effect of over 20% in size. Note: potency is the fitted concentration of half-maximal effect. Particulars: BG1Luc4E2 cells, ERE-luciferase agonist, 22 h; activation: at 70.3 µM (top of the series) unless noted.
Experiment [12] is described as follows: qHTS assay to identify small molecule antagonists of the estrogen receptor alpha (ER-alpha) signaling pathway using the BG1 cell line (AID 743080; calls by dose curve;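 note: BG1 cells stimulated with 17beta-estradiol alongside compound; nearly all actives have a fitted effect of over 25% in size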; note: potency is the fitted concentration of half-maximal effect). Put shortly: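 After 5 days in phenol-red-free 10% charcoal-stripped FBS medium, BG1-Luc-4E2 cells were seeded, left 24 h at 37 C, co-treated with compounds and 17beta-estradiol for 21.5 h, then assayed for viability and luciferase.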

Experiment [13] is described as follows: qHTS assay to identify small molecule antagonists of the estrogen receptor alpha (ER-alpha) signaling pathway using the BG1 cell line - cell viability counter screen (AID 743081).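 Note: compound given together with 17beta-estradiol as the ER stimulus; nearly all actives have a fitted effect of over 45% in size.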 Note: potency is the fitted concentration of half-maximal effect.
For experiment [14], the target named is Aromatase (Homo sapiens) (UniProt P11511). The experiment in a line: qHTS assay to identify aromatase inhibitors (AID 743083). Note: nearly all actives have a fitted effect of over 55% in size. Note: potency is the fitted concentration of half-maximal effect.
A short description of experiment [15]: qHTS assay to identify small molecule antagonists of the androgen receptor (AR) signaling pathway using the MDA cell line - cell viability counter screen (AID 743041; note: nearly all actives have a fitted effect of over 45% in size). Put shortly:
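Viability counter screen run alongside the AR antagonist reporter: cells seeded 5 h before compound, R1881 added, 16 h incubation at 37C without CO2, fluorescent CellTiter-Fluor signal quantified.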

Molecules are shown by their SMILES. “And” between values parts separate entries of the source, which are not always exact repeats. Equal values may be shown once. Inconclusive results are not listed. Where a structure was tested more than once in an assay, its records may differ in their call. The source made the active and inactive calls. Unless noted, calls come from the whole dose curve; as a rule, active = well fitted curve in the direction sought with a large enough effect in the repeat runs; inconclusive = weak or mixed curves; inactive = no such curve, though single readings can be large; an effect the other way counts as inactive or inconclusive.

Chain of Aromatase (Homo sapiens) (P11511 whole entry, looked up): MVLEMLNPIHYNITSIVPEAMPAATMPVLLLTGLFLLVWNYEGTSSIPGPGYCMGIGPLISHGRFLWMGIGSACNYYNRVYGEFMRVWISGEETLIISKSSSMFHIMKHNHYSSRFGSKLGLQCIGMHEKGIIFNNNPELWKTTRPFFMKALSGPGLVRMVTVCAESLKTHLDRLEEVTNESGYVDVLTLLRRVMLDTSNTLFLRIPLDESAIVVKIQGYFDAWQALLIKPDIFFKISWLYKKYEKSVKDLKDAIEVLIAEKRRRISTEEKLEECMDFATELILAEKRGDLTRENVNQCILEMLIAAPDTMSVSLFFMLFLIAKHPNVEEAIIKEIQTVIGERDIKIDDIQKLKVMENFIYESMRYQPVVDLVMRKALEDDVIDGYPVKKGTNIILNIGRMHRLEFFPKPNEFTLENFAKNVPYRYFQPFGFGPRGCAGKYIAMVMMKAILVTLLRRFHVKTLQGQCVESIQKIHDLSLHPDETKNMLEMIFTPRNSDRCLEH
Chain of Estrogen receptor (Homo sapiens) (P03372 whole entry, looked up): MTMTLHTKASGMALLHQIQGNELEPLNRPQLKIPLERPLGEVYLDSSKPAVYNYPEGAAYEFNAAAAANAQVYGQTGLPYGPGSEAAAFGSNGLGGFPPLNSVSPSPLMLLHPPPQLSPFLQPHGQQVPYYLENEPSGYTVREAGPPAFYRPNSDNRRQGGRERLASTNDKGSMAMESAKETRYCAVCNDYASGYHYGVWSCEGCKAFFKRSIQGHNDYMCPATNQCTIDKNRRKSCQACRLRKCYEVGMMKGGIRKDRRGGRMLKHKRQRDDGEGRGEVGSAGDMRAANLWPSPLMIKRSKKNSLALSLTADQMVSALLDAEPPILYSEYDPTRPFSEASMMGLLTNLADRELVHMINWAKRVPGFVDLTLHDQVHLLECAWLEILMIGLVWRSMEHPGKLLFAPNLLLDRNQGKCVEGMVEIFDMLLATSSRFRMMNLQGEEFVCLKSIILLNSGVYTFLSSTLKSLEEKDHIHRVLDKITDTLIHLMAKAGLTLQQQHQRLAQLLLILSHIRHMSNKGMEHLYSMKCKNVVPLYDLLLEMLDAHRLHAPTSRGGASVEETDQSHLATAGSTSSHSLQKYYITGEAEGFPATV

With `CN(C)c1nc(=O)n(C2CCCCC2)c(=O)n1C`, the Potency entry in experiment [1], in experiment [2], in [3], in [4], in experiment [5] and in [6] was “inactive” in each case. Moreover, the Potency entry in experiment [7], in experiment [8], in experiment [9], in experiment [10], in experiment [11] and in [12] was “inactive” throughout. Also, the Potency entry in experiment [13] and in [14] was “inactive” each time.

As to `CC(C)(O)C(=O)Nc1ccc([N+](=O)[O-])c(C(F)(F)F)c1`, the Potency is 55.6 µM (active) and 5.62 µM (active) in experiment [1]; 49.5 µM (active) and 6.31 µM (active) in [2]; 19.7 µM (active) and 5.01 µM (active) in experiment [3]; 62.4 µM (active) in [6]; 55.6 µM (active) in [12]. The Potency entry in [5], in experiment [7], in experiment [9], in experiment [10] and in experiment [14] was “inactive” throughout.

On to `CSc1nc(NC(C)C)nc(NC(C)C)n1`, for which the Potency result in [1], in experiment [4], in [15], in experiment [5], in experiment [7] and in experiment [8] was “inactive” in each case. For the same compound, the Potency result in experiment [9], in [10], in experiment [11], in experiment [12], in experiment [13] and in experiment [14] was “inactive” throughout.

For the compound `O=C(O)CF`, the Potency entry in experiment [1], in [2], in experiment [3], in [4], in [5] and in experiment [7] was “inactive” throughout. The Potency entry in experiment [8], in experiment [9], in experiment [10], in experiment [11], in experiment [12] and in experiment [13] was “inactive” in each case. The Potency result in experiment [14] was “inactive”.

Turning to `CCNCC`, the Potency result in [1], in experiment [2], in experiment [3], in [4], in experiment [15] and in experiment [5] was “inactive” in each case. For the same compound, the Potency entry in experiment [7], in [9], in experiment [13] and in experiment [14] was “inactive” in each case.

With `CCOP(=O)(O)OCC` (tested in a mixture with another compound), the Potency entry is “inactive and 96.1 nM (active)” in experiment [1]; “inactive and 85.6 nM (active)” in [2]; “inactive and 96.1 nM (active)” in experiment [3]; “inactive and 17.2 µM (active)” in experiment [4]; “inactive and 7.63 µM (active)” in experiment [5]; “inactive and 27.3 µM (active)” in [9]. In [13], the Potency result is “inactive and 54 µM (active)”. Further, the Potency entry in [7] is “inactive”.

Turning to `CCC[CH2][Sn]([Cl])([CH2]CCC)[CH2]CCC`, the Potency in [1] is 546 nM (active) and 486 nM (active); in experiment [2], 434 nM (active) and 344 nM (active); in experiment [3], 487 nM (active) and 386 nM (active); in [4], 618 nM (active) and 1.1 µM (active); in experiment [5], 307 nM (active) and 386 nM (active); in experiment [6], 194 nM (active) and 273 nM (active). Further, the Potency in experiment [9] is 693 nM (active) and 1.55 µM (active); in experiment [12] it was 274 nM (active) and 486 nM (active); in [13] it was 2.74 µM (active) and 1.72 µM (active); in experiment [14] it was 2.74 µM (active) and 2.17 µM (active).

As for `ClC(Cl)(Cl)Br`, the Potency result in experiment [1], in experiment [2], in [3], in experiment [4], in experiment [15] and in experiment [5] was “inactive” each time. The Potency result in [6], in experiment [7], in experiment [9], in experiment [13] and in experiment [14] was “inactive” each time.

Turning to `c1ccc(C2CO2)cc1` (stereo unspecified), the Potency entry in experiment [1], in experiment [2], in experiment [3], in experiment [4], in [5] and in experiment [9] was “inactive” throughout. Besides, the Potency entry in [13] and in experiment [14] was “inactive” in each case.

Turning to `COc1ccc(CO)cc1`, the Potency entry in experiment [1], in [2], in [3], in experiment [4], in [15] and in experiment [5] was “inactive” throughout. The Potency result in [7], in [9], in experiment [13] and in experiment [14] was “inactive” throughout.

`CCCCCCCCCc1ccc(O)cc1`: the Potency in [3] is 30.9 µM (active); in experiment [5], 39 µM (active); in [11] it was 6.93 µM (active); in experiment [14], 49.1 µM (active). The Potency result in experiment [15], in experiment [7], in [8], in experiment [10], in [12] and in experiment [13] was “inactive” each time.

For the origin of these results see PubChem BioAssay (Tox21).
